Test results: PubChem BioAssay (NCI)
The panel holds about 83,000 compounds, 20% with a hit somewhere; the sample as a whole holds those more often.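 Method: cells in 96-well plates; compound added at one concentration; 48 h incubation; percent growth measured; values under 10 scored active.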 A number with no mark means an inactive call. Calls of active or inactive are those of the source.

tested on: HL-60(TB) leukemia; experiment: NCI-60 one-dose screen, 48 h (100 = growth as untreated, 0 = no growth, -100 = all killed); conditions: 10 µM unless noted

| Structure (SMILES) | growth |
| --- | --- |
| O=C(NCO)c1ccccc1 | 94.4% |
| CCCCOC(=O)c1cccc([N+](=O)[O-])c1 | 142% |
| NC1=Nc2cc(OCCCN3Cc4ccccc4C3)c(OCC3CC3)cc2C12CCCC2 | 62.5% |
| Cc1nc2cc(-c3nn(C(C)C)c4ncnc(N)c34)ccc2o1 | 5.12% (active) |
| COS(=O)(=O)c1ccc(Br)cc1 | 122% |
| CSc1nc2ccccc2cc1/C=C1/C=C(c2ccccc2)NC1=O | 85.7% |
| COc1ccc(-c2nnc(SCC(=O)Nc3ccc(/C(C)=N\O)cc3)n2-c2ccccc2)cc1OC | 77.3% |
| CCOC(=O)CCC[P+](c1ccccc1)(c1ccccc1)c1ccccc1 | 37.7% |
| C=C1C(=O)O[C@H]2[C@H]1CC/C(CNC(=O)c1cc3ccccc3[nH]1)=C\CC[C@@]1(C)O[C@@H]21 | -41.5% (active) |
| CC(C)(C)c1ccc(CCO)cc1 | 86.6% |
| O=[N+]([O-])c1ccc(Br)o1 | 74.8% |
| c1csc(-c2nc(-c3cc4ccccc4c(N4CCOCC4)n3)cs2)c1 | 121% |
| NC(=O)c1cccc(-c2cc(C(N)=O)ccc2Cl)c1 | -22.7% (active) |
| Cc1ccc(OC(=O)c2ccccc2)cc1 | 103% |
| COc1ccc(/C=C2/C(=O)Nc3cc(Cl)c(-c4csc(N)n4)cc32)cc1 | 8.08% (active) |
| O=C(Cn1cc(CN2C(=O)c3ccccc3S2(=O)=O)nn1)Nc1cccc(Cl)c1 | 103% |
| FC1(F)CCN(Cc2c[nH]c3cc(Cl)ccc23)C[C@H]1CCc1ccccc1 | 62.1% |
| COc1ccc(-c2c(-c3cc(OC)c4c(c3)OCO4)noc2N)cc1 | -7.49% (active) |
| OC(c1cccc(-n2ccc(C(F)(F)F)n2)c1)c1cnccc1NC1CCCCCC1 (stereo not given) | -35.7% (active) |
| O=C=NC(c1ccccc1)(c1ccccc1)c1ccccc1 | 102% |
| CNc1nc(NC)c2cn[nH]c2n1 | 103% |
| CCOC(=O)c1[nH]c(-c2ccc(Cl)cc2)cc1-c1cccnc1 | -20.7% (active) |
| Cc1cccc(C)c1NCc1nc(-c2ccccc2)n[nH]1 | 90.7% |
| CCCC[P+](c1ccccc1)(c1ccccc1)c1ccccc1 | 16.3% |
| Cc1ccc(NS(=O)(=O)c2ccc(-c3cnc(C4CC4)o3)cc2)cc1 | 24.3% |
| CCCCCCCCN(CCCCCCCC)C(=O)CCl | 105% |
| Fc1ccc(Cn2cc(CSc3nc4ccccc4o3)nn2)cc1 | 104% |
| CCN1/C(=C/C=C/c2n(-c3ccccc3)c3ccc(-c4nc5ccccc5s4)cc3[n+]2CC)N(c2ccccc2)c2ccc(-c3nc4ccccc4s3)cc21 | 6.43% (active) |
| CC(C)OC(=O)c1cc(NC(=S)OC(C)C)ccc1Cl | 86.2% |
| O=C1C(=O)N(Cc2ccc(-c3ccccc3)cc2)c2ccc(OC(F)(F)F)cc21 | 17.7% |
